About 79,000 compounds went through this panel and 15% of them were active in at least one assay; those are over-represented in the sample as a whole. Unmarked numbers belong to inactive results. Active and inactive are the calls of the source. No stated cut-off is given here; in the data, active means growth inhibition above about 70%; inactive means the rest.
assay: NCI Yeast Anticancer Drug Screen. Data for the mlh1 rad18 strain (AID 175); settings: S. cerevisiae mlh1 rad18 strain growth inhibition; at 50.0 µM; stronger effect = higher value
Summary of the method: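 Genetically defined yeast (DNA repair-deficient) exposed to compounds; growth inhibition determined relative to vehicle.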

Row | Structure (SMILES) | growth inhibition
1 | Cc1ccc(-n2c(CSc3ccc(Cl)cc3)nnc2SCc2nc3ccccc3[nH]2)cc1 | 66.6%
2 | CC(=O)Nc1cccc(C(=O)O)c1 | -16.6%
3 | COc1ccc2c(c1)CCCN2CCCCCCCCCN1CCCCC1 | 69%
4 | CN(C)C(=O)/N=c1\ss/c(=N\C(=S)N(C)C)n1-c1ccccc1 | 62.2%
5 | Clc1ccc(-c2nnc(-c3ccccn3)o2)c(Cl)c1 | 99.4% (active)
6 | CC(O)CC(O)CC1CCCO1 (centres undefined) | 41.2%
7 | CC[C@]1(O)C[C@H]2[C@@H]3CCc4cc(OC)ccc4[C@H]3CC[C@]2(C)[C@H]1O | 46.4%
8 | CCCCCCCCCCCCCCCCCCOS(=O)(=O)O (tested in a mixture with another compound) | 57.5%
9 | C/C(=N\NC(=S)N1CCCC1)c1nc2ncccc2[nH]1 | 82% (active)
10 | CC(C)(C)C1=NN=C2c3ccccc3C(=O)C21 (centres undefined) | 60.7%
11 | O=C(O)c1ccc(N=CC2CO2)cc1 (centres undefined) | -3.15%
12 | CCC1(C)C(C#N)(C#N)C1(C#N)C#N | 98.2% (active)
13 | COc1ccc(N(C)Sc2ccccc2)cc1 | 71.3% (active)
14 | C/C(CCn1[nH]c(=O)ccc1=O)=N\NS(=O)(=O)c1ccc(C)cc1 | -10.3%
15 | CCC[n+]1ccc(/C=N\NC(N)=S)c2ccccc21 | -41.6%
16 | O=S1CCS(=O)C1c1ccccc1 (centres undefined) | 37.7%
17 | NC(=O)c1c(Cl)nc2n1CCS2 | 0.15%
18 | CC(C)S(=O)(=O)ON1C(=O)c2ccc(N(C)C)cc2C1=O | 97.5% (active)
19 | C=Cc1cc(=O)oc2cc(OC)ccc12 | 93.8% (active)
20 | O=[N+]([O-])c1cc(Cl)cc2c1nc(NCCO)c1ccccc12 | 89.5% (active)

Row | Structure (SMILES) | growth inhibition
21 | c1ccc2nc3ccccc3nc2c1 | 75% (active)
22 | Cc1cc(O)ccc1SC#N | 83.5% (active)
23 | CC1=C(C(=O)NCc2ccccc2)C(c2ccccc2O)C(C(=O)NCc2ccccc2)=C(C)N1 | 78.2% (active)
24 | Cc1occc1C(=S)Nc1ccc(Cl)c(COC(C)(C)C)c1 | 78.5% (active)
25 | CCN(CC)CCOc1c(I)cc(I)cc1I | 99.2% (active)
26 | CCc1c(C(=O)OC)c(C(=O)OC)c(-c2ccccc2)n1CCn1c(CC)c(C(=O)OC)c(C(=O)OC)c1-c1ccccc1 | 40.4%
27 | O=C1/C(=C/c2ccc(Cl)cc2)CSC/C1=C\c1ccc(Cl)cc1 | -9.1%
28 | COc1ccc(C2COc3cc(O)c(O)cc3C2)cc1OC (centres undefined) | 88% (active)
29 | O=C1c2ccccc2C(=O)c2c1cc(O)c(O)c2O | 82% (active)
30 | COc1cc[c]([Sn]([O][Sn]([Cl])([c]2ccc(OC)cc2)[c]2ccc(OC)cc2)[c]2ccc(OC)cc2)cc1 | 73.7% (active)
31 | O=C(N/C(=C\c1ccc(/C=C(\NC(=O)c2ccccc2)c2nc3ccccc3s2)cc1)c1nc2ccccc2s1)c1ccccc1 | 83.8% (active)
32 | Cn1c(=O)cc[nH]c1=O | 14.2%
33 | CCOC(=O)C1=C(c2ccccc2)SC(c2ccccc2)N(C(C)C)C1=O (centres undefined) | 88.1% (active)
34 | S=C1NC2=C(CSC/C2=C\c2cccc(Br)c2)C(c2cccc(Br)c2)N1 (centres undefined) | 93.8% (active)
35 | c1ccc2[nH]c(CN(CCN(Cc3nc4ccccc4[nH]3)Cc3nc4ccccc4[nH]3)Cc3nc4ccccc4[nH]3)nc2c1 | 89.7% (active)
36 | O=[N+]([O-])c1ccc(NC(=S)N/N=C(\c2ccccc2)c2ccccn2)cc1 | 79.8% (active)
37 | O=C(NCCl)Nc1ccccc1 | 66%
38 | O=Cc1[nH]c(=S)[nH]c(=O)c1CCCc1ccccc1 | 98.2% (active)
39 | CCCC/C=C(/CCCCOCOCCOC)[Si](C)(C)C | 30.8%

— PubChem BioAssay (NCI)
